About 79,000 compounds went through this panel and 15% of them were active in at least one assay; those are over-represented in the sample as a whole. Values without a mark were called inactive. Calls of active or inactive are those of the source. No stated cut-off is given here; in the data, active means growth inhibition above about 70%; inactive means the rest.

Assay [1] can be described thus: NCI Yeast Anticancer Drug Screen. Data for the rad50 strain (AID 155).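 Further: 0% = growth of vehicle-only cultures of the same strain.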 Conditions: S. cerevisiae rad50 strain growth inhibition, active compounds read high. Put shortly: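 DNA repair mutant yeast, compound exposure, growth read-out; inhibition is taken relative to vehicle.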
The nature of assay [2]: NCI Yeast Anticancer Drug Screen. Data for the mec2-1 strain (AID 157). As to conditions: S. cerevisiae mec2-1 strain, active compounds read high. Put shortly: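 Using mec2-1 yeast: add compound, measure growth, express inhibition versus vehicle-treated cultures.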
A short description of assay [3]: NCI Yeast Anticancer Drug Screen. Data for the sgs1 mgt1 strain (AID 161).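 Further: 0% = growth of cultures given vehicle only.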 Conditions: S. cerevisiae sgs1 mgt1 strain, active compounds read high. Put shortly:
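Percent growth inhibition was derived by comparing compound-exposed mutant yeast with vehicle-exposed cultures. The strain carries alterations in DNA damage repair.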

The nature of assay [4]: NCI Yeast Anticancer Drug Screen. Data for the cln2 rad14 strain (AID 165).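 Further: 0% = growth equal to vehicle treated cultures.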 As to conditions: S. cerevisiae cln2 rad14 strain, active compounds read high. Put shortly: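 Yeast strain cln2 rad14, bearing defects in cell cycle control and DNA repair, serves as the test system; values reflect growth inhibition compared with vehicle.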
Assay [5] in a line: NCI Yeast Anticancer Drug Screen. Data for the bub3 strain (AID 167). As to conditions: S. cerevisiae bub3 mutant strain, active compounds read high. Put shortly: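 In this screen, a yeast mutant lacking normal mitotic checkpoint function is challenged with compound. Relative growth versus vehicle gives the inhibition value.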
The nature of assay [6]: NCI Yeast Anticancer Drug Screen. Data for the mlh1 rad18 strain (AID 175). Conditions: S. cerevisiae mlh1 rad18 strain growth inhibition, active compounds read high. The procedure, abridged:
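Steps: expose repair-defective yeast to compound; measure growth; express inhibition against vehicle-treated controls.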

Setting [7] is: at 5.0 µM (retest, dose inferred, filed as 0.5).
Where [8] appears, read: at 50.0 µM (retest, dose inferred, filed as 5.0).

Regarding `Nc1nc2nc(I)[nH]c2c(=O)[nH]1`, the growth inhibition in assay [1] (setting [7]) was -4%; in assay [1] (setting [8]) it was -4%; in assay [1] (at 50.0 µM), 4.8%; in assay [2] (setting [7]), -13%; in assay [2] (setting [8]) it was -16%; in assay [2] (at 50.0 µM), -2.5%. Besides, the growth inhibition was 10% in assay [3] (setting [7]); 9% in assay [3] (setting [8]); -5.25% in assay [3] (at 50.0 µM); -8% in assay [4] (setting [7]); -4% in assay [4] (setting [8]); 30.3% in assay [4] (at 50.0 µM). For the same compound, the growth inhibition in assay [5] (setting [7]) was -7%; in assay [5] (setting [8]) it was 3%; in assay [5] (at 50.0 µM) it was 31.6%; in assay [6] (setting [7]), -9%; in assay [6] (setting [8]), -2%; in assay [6] (at 50.0 µM) it was 10.9%.

`OC1(C2CCCCC2)c2ccccc2Cc2ccccc21`: the growth inhibition is 6% in assay [1] (setting [7]); 80% (active) in assay [1] (setting [8]); 97.2% (active) in assay [1] (at 50.0 µM); 13% in assay [2] (setting [7]); 76% (active) in assay [2] (setting [8]); 98% (active) in assay [2] (at 50.0 µM). Also, the growth inhibition in assay [3] (setting [7]) was 12%; in assay [3] (setting [8]) it was 93% (active); in assay [3] (at 50.0 µM) it was 96.4% (active); in assay [4] (setting [7]) it was -1%; in assay [4] (setting [8]), 86% (active); in assay [4] (at 50.0 µM) it was 95.4% (active). Besides, the growth inhibition in assay [5] (setting [7]) was 9%; in assay [5] (setting [8]) it was 90% (active); in assay [5] (at 50.0 µM), 96.8% (active); in assay [6] (setting [7]), 7%; in assay [6] (setting [8]), 90% (active); in assay [6] (at 50.0 µM), 97% (active).

In the case of `C/C(=N\NC(=S)NCc1ccccc1)c1nccnc1C`, the growth inhibition is 23% in assay [1] (setting [7]); 98% (active) in assay [1] (setting [8]); 90.9% (active) in assay [1] (at 50.0 µM); 19% in assay [2] (setting [7]); 99% (active) in assay [2] (setting [8]); 89% (active) in assay [2] (at 50.0 µM). Moreover, the growth inhibition in assay [3] (setting [7]) is 35%; in assay [3] (setting [8]) it was 99% (active); in assay [3] (at 50.0 µM) it was 82.9% (active); in assay [4] (setting [7]) it was 35%; in assay [4] (setting [8]) it was 98% (active); in assay [4] (at 50.0 µM) it was 85.9% (active). The growth inhibition in assay [5] (setting [7]) was 52%; in assay [5] (setting [8]), 99% (active); in assay [5] (at 50.0 µM), 83.3% (active); in assay [6] (setting [7]) it was 27%; in assay [6] (setting [8]), 98% (active); in assay [6] (at 50.0 µM) it was 91.7% (active).

For the compound `CC(=O)OCC(=O)[C@@]1(O)CC[C@H]2[C@@H]3CCC4=CC(=O)C=C[C@]4(C)[C@@]3(F)[C@@H](O)C[C@@]21C`, the growth inhibition in assay [1] (setting [7]) was -27%; in assay [1] (setting [8]) it was 41%; in assay [1] (at 50.0 µM) it was 0.4%; in assay [2] (setting [7]) it was 1%; in assay [2] (setting [8]) it was 16%; in assay [2] (at 50.0 µM), -2.8%. In addition, the growth inhibition in assay [3] (setting [7]) was -4%; in assay [3] (setting [8]), 59%; in assay [3] (at 50.0 µM), 17.4%; in assay [4] (setting [7]), -6%; in assay [4] (setting [8]) it was 5%; in assay [4] (at 50.0 µM), 66.2%. Further, the growth inhibition is -2% in assay [5] (setting [7]); 51% in assay [5] (setting [8]); 17.6% in assay [5] (at 50.0 µM); -3% in assay [6] (setting [7]); 71% (active) in assay [6] (setting [8]); 15.6% in assay [6] (at 50.0 µM).

In the case of `Cc1cccc(Nc2c3c(nc4ccccc24)CCCCC3)c1`, the growth inhibition in assay [1] (setting [7]) is 0%; in assay [1] (setting [8]) it was 89% (active); in assay [1] (at 50.0 µM) it was 90% (active); in assay [2] (setting [7]), -2%; in assay [2] (setting [8]), 79% (active); in assay [2] (at 50.0 µM), 28.1%. The growth inhibition in assay [3] (setting [7]) was -2%; in assay [3] (setting [8]), 85% (active); in assay [3] (at 50.0 µM) it was 86.8% (active); in assay [4] (setting [7]) it was -3%; in assay [4] (setting [8]) it was 53%; in assay [4] (at 50.0 µM) it was 66.9%. For the same compound, the growth inhibition is -1% in assay [5] (setting [7]); 92% (active) in assay [5] (setting [8]); 27.1% in assay [5] (at 50.0 µM); -5% in assay [6] (setting [7]); 83% (active) in assay [6] (setting [8]); 93.2% (active) in assay [6] (at 50.0 µM).

As to `N=C(/C(=C/c1ccccc1)c1ccccc1)c1ccccc1`, the growth inhibition was 5% in assay [1] (setting [7]); 78% (active) in assay [1] (setting [8]); 97.6% (active) in assay [1] (at 50.0 µM); 8% in assay [2] (setting [7]); 76% (active) in assay [2] (setting [8]); 98.8% (active) in assay [2] (at 50.0 µM). Moreover, the growth inhibition is 6% in assay [3] (setting [7]); 98% (active) in assay [3] (setting [8]); 98.5% (active) in assay [3] (at 50.0 µM); -4% in assay [4] (setting [7]); 97% (active) in assay [4] (setting [8]); 97.8% (active) in assay [4] (at 50.0 µM). Further, the growth inhibition in assay [5] (setting [7]) was 25%; in assay [5] (setting [8]), 98% (active); in assay [5] (at 50.0 µM) it was 98.7% (active); in assay [6] (setting [7]), 5%; in assay [6] (setting [8]), 98% (active); in assay [6] (at 50.0 µM) it was 97.9% (active).

Take `COc1ccc([N+](=O)[O-])cc1[I+]c1cc([N+](=O)[O-])ccc1OC`: the growth inhibition in assay [1] (setting [7]) is 19%; in assay [1] (setting [8]), 95% (active); in assay [1] (at 50.0 µM) it was 93.2% (active); in assay [2] (setting [7]) it was 58%; in assay [2] (setting [8]) it was 89% (active); in assay [2] (at 50.0 µM), 76.3% (active). Moreover, the growth inhibition in assay [3] (setting [7]) is 49%; in assay [3] (setting [8]), 95% (active); in assay [3] (at 50.0 µM), 92.2% (active); in assay [4] (setting [7]), 16%; in assay [4] (setting [8]), 86% (active); in assay [4] (at 50.0 µM) it was 94.2% (active). Besides, the growth inhibition in assay [5] (setting [7]) is 9%; in assay [5] (setting [8]), 85% (active); in assay [5] (at 50.0 µM), 90.8% (active); in assay [6] (setting [7]) it was 57%; in assay [6] (setting [8]), 98% (active); in assay [6] (at 50.0 µM), 95.7% (active).

Consider `CN(C)c1ccc(/C=C(\C#N)c2c(F)cccc2F)cc1`, for which the growth inhibition in assay [1] (setting [7]) was 4%; in assay [1] (setting [8]), -2%; in assay [1] (at 50.0 µM) it was 6.05%; in assay [2] (setting [7]), 3%; in assay [2] (setting [8]), 2%; in assay [2] (at 50.0 µM), -10.8%. Besides, the growth inhibition in assay [3] (setting [7]) is 4%; in assay [3] (setting [8]), 1%; in assay [3] (at 50.0 µM) it was 17.9%; in assay [4] (setting [7]) it was 3%; in assay [4] (setting [8]), -3%; in assay [4] (at 50.0 µM), 41.8%. The growth inhibition in assay [5] (setting [7]) is 3%; in assay [5] (setting [8]), -2%; in assay [5] (at 50.0 µM), 13.3%; in assay [6] (setting [7]), 1%; in assay [6] (setting [8]), -1%; in assay [6] (at 50.0 µM), 0.45%.

Regarding `CCCCCCCN(CCCCCCC)CC(O)c1ccc2ccc3ccccc3c2c1` (configuration not stated), the growth inhibition was 19% in assay [1] (setting [7]); 76% (active) in assay [1] (setting [8]); 68.2% in assay [1] (at 50.0 µM); 8% in assay [2] (setting [7]); 73% (active) in assay [2] (setting [8]); 62% in assay [2] (at 50.0 µM). For the same compound, the growth inhibition in assay [3] (setting [7]) is 36%; in assay [3] (setting [8]), 85% (active); in assay [3] (at 50.0 µM), 81.2% (active); in assay [4] (setting [7]) it was 13%; in assay [4] (setting [8]), 59%; in assay [4] (at 50.0 µM) it was 38%. For the same compound, the growth inhibition in assay [5] (setting [7]) is 16%; in assay [5] (setting [8]), 78% (active); in assay [5] (at 50.0 µM), 59.4%; in assay [6] (setting [7]) it was 12%; in assay [6] (setting [8]), 78% (active); in assay [6] (at 50.0 µM), 79.2% (active).

Source of the values: PubChem BioAssay (NCI).
